Data published in PubChem BioAssay AID485318 (Broad Institute, 2010).
The campaign covered roughly 1,400 compounds. Fewer than 10 were called active. Not all results are given here. A number with no mark means an inactive call.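 How the source made its calls: active means fluorescence-lowering compounds whose fitted half-maximal concentration is at or below ten times the highest valid dose tested; inconclusive means flat curve at 30 to 70% inhibition, or poor fit; inactive means the rest.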

Target: Histone deacetylase 3 (Homo sapiens) (UniProt O15379)
Assay: HDAC3 deacetylase inhibitors, dose response, counter-screen for JMJD2C/GASC1 demethylase inhibitor project, biochemical, fluorescence, cherry-picked samples (AID 485318);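 further: enzyme preincubated with compound before substrate and trypsin were added; 0% = neutral control wells and -100% = SAHA positive control wells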
Settings: recombinant HDAC3, fluorogenic peptide/trypsin coupled; series mostly up to 12 µM; activity change, negative = inhibition: at the top concentration

Histone deacetylase 3 (Homo sapiens), sequence (O15379 whole entry, looked up): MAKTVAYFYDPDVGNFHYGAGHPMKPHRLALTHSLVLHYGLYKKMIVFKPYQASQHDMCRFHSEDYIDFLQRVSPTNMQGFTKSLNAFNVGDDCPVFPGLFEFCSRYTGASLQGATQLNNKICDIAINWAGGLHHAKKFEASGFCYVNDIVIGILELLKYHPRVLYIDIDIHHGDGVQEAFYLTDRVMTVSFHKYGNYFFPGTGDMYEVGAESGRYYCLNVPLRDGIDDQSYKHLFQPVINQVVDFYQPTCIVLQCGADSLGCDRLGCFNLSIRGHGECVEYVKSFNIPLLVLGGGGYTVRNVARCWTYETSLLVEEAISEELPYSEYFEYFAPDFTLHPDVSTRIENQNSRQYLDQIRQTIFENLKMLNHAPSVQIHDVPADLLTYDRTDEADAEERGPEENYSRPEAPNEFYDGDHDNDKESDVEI

Row | Compound | activity change, negative = inhibition [%]
1 | Cc1ccccc1N=C1N=C(N)c2ccccc21 | 1.05
2 | COc1cccc(C(c2nnnn2CCc2ccccc2)N2CCN(c3ccccc3)CC2)c1OC (centres undefined) | -0.0474
3 | O=C(O)c1ccc2cc(-c3ccccc3)[nH]c2c1 | -0.104
4 | Cc1cc(N(C)C)cc(C)[n+]1[O-] | 1.03
5 | CC(=O)Oc1ccc(NC(=O)Cc2ccccc2)c(C(=O)O)c1 | 0.179
6 | CCN(C[C@H]1N[C@@](Cc2ccccc2)(C(=O)OC)[C@H]2C(=O)N(C)C(=O)[C@@H]12)S(=O)(=O)c1ccccc1 | -0.222
7 | Cn1c(=O)n(C)c2cc(S(=O)(=O)N3CCOCC3)ccc21 | 1.24
8 | Cc1ccc(NC2=NCC(=O)N2Cc2ccc3c(c2)OCO3)c(C)c1 | 0.52
9 | CC1(C)CC2(CC(C)(C)N1)OC(=O)N1CCc3ccccc3C12C (centres undefined) | 0.0279
10 | CCCN(C(=O)Cc1ccc(S(=O)(=O)N2CCOCC2)s1)c1c(N)n(Cc2ccccc2)c(=O)[nH]c1=O | -0.39
11 | CC(=O)Nc1cc2c(cc1NC(=O)Cn1nc(-c3ccccc3)ccc1=O)OCCO2 | -0.351
12 | CCOc1ccccc1N(CC(=O)O)S(=O)(=O)c1ccc(C)cc1 | 0.686
13 | COc1ccc(/C=C2/CC/C(=C\c3ccc(OC)c(OC)c3OC)C2=O)c(OC)c1OC | 0.948
14 | COc1cc(NS(=O)(=O)c2ccc(NC(=O)c3ccc(C)o3)cc2)nc(OC)n1 | 0.178
15 | C[C@@H]1CN([C@H](C)CO)C(=O)c2cc(NC(=O)Cc3ccccc3)ccc2O[C@H]1CN(C)Cc1ccc(Oc2ccccc2)cc1 | 0.213
16 | CCOc1ccc(N2C(=O)CC(N(O)c3ccccc3)C2=O)cc1 (centres undefined) | 0.801
17 | CC1CN(Cc2c(O)ccc3c2oc(=O)c2ccccc23)CC(C)O1 (centres undefined) | -0.481
18 | COc1cc2c(cc1OC)C1=C(C#N)COCN1CC2 | -0.477
19 | CCNC(=S)NNC(=O)c1csc2c1CCC(C)C2 (centres undefined) | 0.337
20 | O=C(CN1C(=O)NC2(CCCC2)C1=O)Nc1nc(-c2ccccc2)cs1 | -0.418
21 | CC1CCCC(NC(=O)COC(=O)c2ccc(N(C)C)cc2)C1C (centres undefined) | 0.088
22 | COc1ccc(C(=O)NCc2nnc(SCC(=O)N3CCc4ccccc43)o2)cc1OC | -0.675
23 | O=C(c1ccncc1)N1N=C(C2CCCCC2)CC1(O)C(F)(F)F (centres undefined) | 0.32
24 | CSc1nnnn1CCn1nnnc1SC | -0.14
25 | CS(=O)(=O)NC1c2cccc3cccc(c23)C1Sc1nncn1/N=C/c1ccco1 (centres undefined) | 0.4
26 | N#Cc1ccc(OCC(=O)N2CCN(S(=O)(=O)c3cccs3)CC2)cc1 | 0.818
27 | Cc1cc(C)n2nc(C(=O)N3CCCC(Nc4ccc(F)c(F)c4)C3)cc2n1 (centres undefined) | 0.457
28 | C=CCn1cnc2scc(-c3ccc(C)cc3)c2c1=O | 0.314
29 | CCCCCNc1nc(-c2ccccc2)nc(-n2ccnc2)n1 | -0.269
